Out of some 340,000 compounds screened, about 3,300 (0.97%) were called active. Roughly 9% stayed inconclusive and do not appear here. The call rests on the fitted dose curve; in most records, active means well fitted inhibition curve with a large enough effect; inconclusive means small, poorly fitted or top-dose-only effect, or effect the other way; inactive means flat fitted curve, though single readings scatter. This is one part of the list.
Potency means the concentration at half of the fitted maximal effect.

This experiment in a line: qHTS Assay for Modulators of miRNAs and/or Inhibitors of miR-21. Further: nearly all actives have a fitted effect of over 55% in size. The conditions noted are these: HeLa miR-21-FLuc reporter, luciferase luminescence, 48 h; actives lower the signal. The method in brief: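 Luminescence from a firefly luciferase reporter carrying a miR-21 binding site downstream, stably expressed under a CMV promoter in HeLa cells that make miR-21 endogenously, reports miRNA modulation after 48 h compound exposure up to approximately 40uM final.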
Turning to `COc1cc2c(cc1NC(=O)c1ccccc1F)CCCC2`, the Potency is 7.36 µM (active).

Take `O=C(c1ccc(-c2ccc([N+](=O)[O-])cc2Cl)o1)N1CCOCC1`: the Potency was 10.4 µM (active). To `Cc1ccc(N/C=C2/Sc3ccccc3NC2=O)cc1` belongs 4.14 µM (active). Under `COc1ccc2nc(SCC(C)=O)c(C#N)cc2c1` stands 0.165 µM (active); under `CCCCSc1nc2ccccc2[nH]1`, 13.1 µM (active). Take `O=C(Nc1ccc(NC(=O)c2cccs2)cc1)c1ccco1`: the Potency was 8.26 µM (active). Under `Cc1ccc(/C(N)=N/OC(=O)COc2ccccc2Cl)cc1` stands 10.4 µM (active); under `C=CCNC(=O)/C=C/c1ccc(C(C)C)cc1`, 7.36 µM (active). To `COc1ccc(/C=C/C=C2\NC(=S)NC2=O)cc1` belongs 14.7 µM (active). To `CN(C)c1ccc(N=Nc2cccc(F)c2)cc1` belongs 2.07 µM (active).

`CC(=O)c1sc(NC(=O)c2ccccc2F)nc1-c1ccccc1`: the Potency is 3.29 µM (active). Consider `Cn1c(=O)n(CCOc2ccccc2Cl)c2ccccc21`, for which the Potency is 7.36 µM (active). Regarding `C#CCNC(=O)/C=C/c1ccc(OC)cc1`, the Potency was 13.1 µM (active).

Turning to `COc1ccccc1C(=O)NC(=O)Nc1cccc(Cl)c1`, the Potency was 0.736 µM (active).

As for `Cc1nc(NC(=O)C2CCCC2)sc1Cc1ccc2c(c1)OCO2`, the Potency is 9.27 µM (active). As for `CC1CCCN(c2nc3ccsc3c(=O)s2)C1` (stereo unspecified), the Potency was 8.26 µM (active). Take `CCOc1ccc(N=C(/C(C(=O)C(=O)N2CCOCC2)=C(\O)c2ccccc2)c2ccccc2)cc1`: the Potency was 3.69 µM (active). Take `Cc1ccc2c(c1)COc1c3ccc(C(=O)N4CCCCC4)cc3nn1-2`: the Potency is 3.69 µM (active). To `COc1ccccc1OCCCOc1ccc(C)cc1Br` belongs 14.7 µM (active); to `CCOC(=O)c1c(C)c(C(=O)NCCc2ccccc2)c(C)n1C`, 11.7 µM (active). Under `Cc1ccc(/C=C2\SC(N3CCCC3)=NC2=O)cc1` stands 16.5 µM (active); under `CCOc1ccc2nc(C(=O)N3CCCC(C)C3)sc2c1` (stereo unspecified), 3.29 µM (active); under `CCc1cc2cc(C(=O)Nc3ccc(F)cc3)sc2s1`, 1.65 µM (active).

As to `O=C(OCc1ccccc1)N1CCc2ccccc21`, the Potency is 1.17 µM (active).

`CN(C)S(=O)(=O)c1cccc(NC(=O)COC(=O)c2cc3ccccc3oc2=O)c1`: the Potency is 6.56 µM (active).

For the compound `CNc1oc(/C=C/c2cccc(OC)c2)nc1C#N`, the Potency is 2.93 µM (active). To `Cn1cccc1C(=O)N/N=C/c1c(Cl)cccc1Cl` belongs 2.07 µM (active); to `CC1CCc2c(C(=O)NCc3ccccn3)csc2C1` (stereo unspecified), 11.7 µM (active). With `Cc1ccc2oc(-c3ccc(C)c(NC(=S)NC(=O)c4cccs4)c3)nc2c1`, the Potency was 0.521 µM (active).

On to `CC1CCN(c2nc3ccc(C(=O)NCCCN4CCCCC4C)cc3s2)CC1` (stereo unspecified), for which the Potency is 0.0656 µM (active). Take `CC(CNC(=O)c1ccc2c(c1)nc1n2CCOC1)c1ccccc1` (stereo unspecified): the Potency was 13.1 µM (active). As for `C=CCOc1ccc2c(OC)c3ccoc3nc2c1OC`, the Potency is 13.1 µM (active).

As to `O=C(N/N=C1\CCCCc2ccccc21)c1ccccn1`, the Potency was 5.85 µM (active). Under `CCOC(=O)c1ccccc1N/C=C/C(=O)c1cccs1` stands 9.27 µM (active); under `C/C(=N\NC(=O)c1cccc(N/N=C(\C)c2ccccc2)c1)c1ccccc1`, 14.7 µM (active); under `N/C(=N\NC(=O)Nc1ccccc1)c1ccccn1`, 2.61 µM (active). To `COCc1cc(C)nc2sc(C(=O)Nc3ccccc3O)c(N)c12` belongs 13.1 µM (active); to `Nc1c(C(=O)N/N=C/c2ccccc2)cnn1-c1ccccc1`, 1.47 µM (active). Under `C/C(=N\NC(=O)c1cccc(N/N=C(\C)c2ccco2)c1)c1ccco1` stands 6.56 µM (active); under `O=C(Nc1ccc2c(c1)CCC2)c1ccc(Br)s1`, 0.261 µM (active). Take `CN(C)S(=O)(=O)Oc1cccc(C(=O)Nc2ccccc2Cl)c1`: the Potency is 8.26 µM (active). `c1ccc(CSc2nnc(-c3ccco3)o2)cc1`: the Potency is 13.1 µM (active). Under `CN(N=Nc1ccc([N+](=O)[O-])cc1)c1ccccc1` stands 4.14 µM (active); under `Clc1c(CSc2nc3ccccc3o2)nc2sccn12`, 1.12 µM (active); under `COc1cccc(/C(N)=N/OC(=O)Cc2ccccc2[N+](=O)[O-])c1`, 9.27 µM (active). To `CCOC(=O)CSc1nc2cc(OCC)ccc2cc1C#N` belongs 4.65 µM (active); to `COc1ccc(Nc2nc(N)nc(SCc3nnc(C)s3)n2)cc1`, 14.7 µM (active); to `Oc1c(/C=N/Nc2cccc3cccnc23)ccc2ccccc12`, 7.36 µM (active). Take `CC(/C=C/c1ccc(OCc2ccccc2)cc1)=N\O`: the Potency was 2.07 µM (active). On to `COc1cc(NC(=O)c2cc(-c3cccc(OC)c3)n[nH]2)cc(OC)c1`, for which the Potency is 3.29 µM (active). Turning to `C/C(CC(=O)Nc1cc(C)cc(C)c1)=N\NC(=O)c1ccccn1`, the Potency is 4.65 µM (active). To `O=C1c2ccccc2NC(c2ccccc2O)N1c1ccc(F)cc1` (stereo unspecified) belongs 2.93 µM (active); to `Nc1nc(N2CCN(c3ccccn3)CC2)nc2ccccc12`, 6.56 µM (active).

With `CC(=O)Nc1ccc(C(=O)NCCc2ccccc2)cc1`, the Potency is 7.36 µM (active). For the compound `CCc1nn2c(=O)cc(COC(=O)c3cccs3)nc2s1`, the Potency was 9.27 µM (active).

Regarding `COc1cc(CNc2ccc(NC(C)=O)cc2)ccc1OCc1ccccc1C`, the Potency is 7.36 µM (active). With `Cc1ccc2nc(-c3ccc(NS(=O)(=O)c4ccc(F)cc4)cc3)sc2c1`, the Potency is 6.56 µM (active). As for `Cc1nc(NC(=S)NC(=O)c2cccs2)ccc1Br`, the Potency is 14.7 µM (active). Under `Cc1ccc2nc(-c3ccc(NC(=O)COc4ccccc4C(C)(C)C)cc3)sc2c1` stands 6.56 µM (active).

`Cc1ccsc1C(=O)NN=C1CCCCCC1`: the Potency is 3.69 µM (active). Under `CCC(NC(=O)c1ccccc1NC(=O)c1ccc(OC)cc1)C(=O)N1CCCC1` (stereo unspecified) stands 6.56 µM (active); under `COc1ccc(NC(=O)CCSc2ccc(F)cc2)cc1`, 7.36 µM (active); under `COc1ccccc1OCC(=O)Nc1ccc2c(c1)OCCO2`, 8.26 µM (active). Under `CN(/N=C/c1ccc2c(c1)OCO2)c1ccccc1` stands 6.56 µM (active); under `CCOc1ccc2cc(C#N)c(SCC(=O)N3CCOCC3)nc2c1`, 1.17 µM (active).

For the compound `Cc1ccc(NC(=O)/C(C#N)=C/c2ccc(C)o2)cc1`, the Potency is 0.329 µM (active). Under `Nc1c(-c2ccc3c(c2)OCCO3)oc2ccccc2c1=O` stands 2.93 µM (active); under `CCC(=O)N1CCc2cc(CNS(=O)(=O)c3ccccc3F)ccc21`, 6.56 µM (active); under `Cc1ccc(NC(=O)c2c(Cl)nc3ccccn23)cc1`, 2.93 µM (active). Regarding `O=C(O)c1ccc(N/N=C/C2=Cc3ccccc3OC2)cc1`, the Potency is 1.17 µM (active). Under `CC(C)n1cc(/C=N/Nc2ccc(Cl)c(C(=O)O)c2)c2ccccc21` stands 3.29 µM (active). In the case of `O=C1c2ccccc2C(=O)c2c1cccc2N1CCOCC1`, the Potency was 11.7 µM (active).

As for `Clc1ccccc1OCCn1nnc2ccccc21`, the Potency is 13.1 µM (active). Under `O=C(CSc1ccc(F)cc1)Nc1ccc(C2SCCS2)cc1` stands 11.7 µM (active).

As to `Cc1cccn2c1nc(=S)n2C(=O)c1ccco1`, the Potency is 1.04 µM (active). Consider `Cc1ccccc1OCc1nc2ccccc2n1C`, for which the Potency was 1.04 µM (active). On to `CCS(=O)(=O)N1Cc2ccccc2CC1C(=O)Nc1nc(C)cs1` (stereo unspecified), for which the Potency is 10.4 µM (active). To `Cc1cc(=O)[nH]c(N/N=C/c2cc(C)n(-c3ccccc3)c2C)n1` belongs 3.29 µM (active). To `C=CCN(C(=O)c1oc2c(Cl)cc(C)cc2c1C)C1CCS(=O)(=O)C1` (stereo unspecified) belongs 10.4 µM (active). To `Cc1ccc2cc(NC(=O)Cc3ccccc3)ccc2n1` belongs 2.07 µM (active); to `O=c1oc2cc(O)ccc2cc1-c1ccccc1`, 13.1 µM (active); to `Cc1ccccc1OCc1nc2ccccc2c(=O)n1/N=C/c1ccco1`, 10.4 µM (active).

With `c1ccc2nc(SCc3cn4ccccc4n3)cnc2c1`, the Potency is 9.27 µM (active). Under `Cc1ccc(-n2ncc3c(SCc4ccccc4)ncnc32)cc1` stands 3.29 µM (active); under `O=C1CN(c2nc(-c3cccs3)nc3sc4c(c23)CCCC4)CCN1`, 10.4 µM (active); under `CCC(=O)N1CCc2nc(-c3ccccc3)sc2C1`, 14.7 µM (active).

Regarding `Cc1nn(C)cc1/C=C/C(=O)c1ccc(O)cc1`, the Potency was 13.1 µM (active).

With `Cc1ccc(NC(=O)C(=O)c2ccc(C)cc2)cc1`, the Potency is 2.93 µM (active). For `COc1cccc(CN=C2Nc3ccccc3CS2)c1`, the Potency was 4.65 µM (active). Under `O=C(N/N=C/C(Cl)=C/c1ccccc1)c1ccccc1F` stands 8.26 µM (active); under `OC[C@H]1O[C@@H](n2cnc3c(Nc4ccccc4)ncnc32)[C@H](O)[C@@H]1O`, 3.69 µM (active); under `Clc1cccc(CSc2ncn(-c3ccccc3)n2)c1`, 16.5 µM (active). To `COc1ccc(/C=C/c2ccncc2)cc1OC` belongs 16.5 µM (active); to `O=C(CNC(=O)c1ccco1)Nc1ccc(Br)cc1`, 11.7 µM (active); to `C/C(N)=C(/C#N)C(=O)CSc1ccccc1F`, 8.26 µM (active). Consider `CSc1ncc(-c2ccc(Cl)cc2)[nH]1`, for which the Potency is 1.65 µM (active).

With `CCCc1ccc2oc(C(=O)N(C)Cc3ccn[nH]3)c(C)c2c1`, the Potency was 10.4 µM (active).

Regarding `COc1ccc(C2CC(C)(c3ccc(OC)cc3)Nc3ccccc3N2)cc1` (stereo unspecified), the Potency was 7.36 µM (active).

Consider `CN(C)/C=C/C(=O)c1cnc(-c2cccc(Cl)c2)s1`, for which the Potency is 18.5 µM (active).

Turning to `O=C(Nc1nnc(S(=O)(=O)N2CCCC2)s1)c1ccc(F)cc1`, the Potency was 3.69 µM (active). In the case of `CC(C)(C)n1cnc2cc(NC(=O)c3cccs3)ccc21`, the Potency was 1.65 µM (active). To `Cc1c(-c2ccccc2)[nH]n2c(=O)c3c(nc12)CCCC3` belongs 2.93 µM (active); to `Cc1cc(C(=O)NNC(=S)Nc2ccccc2C)cs1`, 1.65 µM (active); to `COc1ccc(OCC(=O)Nc2ccc(-c3nc4cc(C)c(C)cc4o3)cc2)cc1`, 0.131 µM (active). On to `Cc1ccc(CNc2ccc3c(c2)ncn3C(C)C)cc1`, for which the Potency was 3.29 µM (active). Consider `CC(C)C(=O)NC(=S)Nc1sc2c(c1C(N)=O)CCCC2`, for which the Potency is 6.56 µM (active).

These data come from PubChem BioAssay AID2289 (National Center for Advancing Translational Sciences (NCATS), 2010).
